Experimental data reported in PubChem BioAssay (NCATS).
Inconclusive results are not listed. Active and inactive are the calls of the source. Calls come from the whole dose curve; as a rule, active = well fitted curve in the direction sought with a large enough effect; inconclusive = small, poorly fitted or top-dose-only effect, or another doubt; inactive = no such curve, though single readings can be large; an effect the other way counts as inactive or inconclusive.

Legend:
[1] = Cytometric Cell-Based qHTS for Inhibitors of the mTORC1 Signaling Pathway in MEF (Tsc2-/-, p53-/-) Cells (AID 2660); settings: mTORC1 pathway cytometry; series mostly up to 38.3 µM;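 note: Tsc2 and p53 null MEFs carrying empty vector with compound for 24 h; percent of cells above a phospho-rpS6 to PI ratio cutoff in each well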
In short: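 Cells are plated, treated with compound for 24 hrs at 37 degree Celsius, then fixed, blocked and immunostained for phospho-rpS6 Ser235/236. Propidium iodide counterstain follows. Per-well % positive cells is derived from the PI-normalized phospho-S6 signal.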

[2] = High Content Imaging Cell-Based qHTS for Inhibitors of the mTORC1 Signaling Pathway in MEF (Tsc2-/-, p53-/-) Cells (AID 2666); settings: at 38.3 µM (top of the series);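 note: percent of cells scored positive for phospho-rpS6 Ser235/236 immunostaining by imaging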
In short: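 Tsc2-/-, p53-/- MEFs (empty-vector stable) grown in DMEM + 10% FBS were exposed to compounds for 24 hrs at 37 degree Celsius, fixed, and stained with Alexa-488 anti-phospho-rpS6 Ser235/236 plus Hoechst. Imaging gave the percentage of positive cells per well.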

[3] = High Content Imaging Cell-Based qHTS for Inhibitors of the mTORC1 Signaling Pathway in MEF Cells (AID 2667); settings: series mostly up to 38.3 µM;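 note: Tsc2-/- p53-/- MEFs stably re-expressing wild-type Tsc2 exposed 24 h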
In short: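 Tsc2-/-, p53-/- MEFs stably re-expressing WT Tsc2, grown in DMEM + 10% FBS, were treated with compounds for 24 hrs at 37 degree Celsius, fixed, and stained with Alexa-488 phospho-rpS6 Ser235/236 antibody plus Hoechst; results given as % positive cells.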

[4] = Cytometry Cell-Based qHTS for Inhibitors of the mTORC1 Signaling Pathway in MEF cells (AID 2668); settings: mTORC1 pathway readout; series mostly up to 38.3 µM;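 note: Tsc2-/- p53-/- mouse embryonic fibroblasts stably re-expressing wild-type Tsc2; percent cells positive for phospho-rpS6 Ser235/236 relative to propidium iodide stain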
In short: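 Read-out: phospho-rpS6 Ser235/236 immunofluorescence normalized to propidium iodide intensity, scored as % active cells against a rapamycin (7.5 nM) threshold. Cells: Tsc2-/-, p53-/- MEFs stably expressing WT Tsc2, compound-treated 24 hrs at 37 degree Celsius.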

[5] = target: Ubiquitin carboxyl-terminal hydrolase 2 (Homo sapiens) (UniProt O75604); assay: qHTS Validation Assay for Inhibitors of Ubiquitin-specific Protease USP2a Using CHOP2 as the Reporter (AID 463106); settings: USP2a cleavage of CHOP2 reporter, enzymatic; series mostly up to 38.3 µM
In short: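 Readout was coupled fluorescence (Ex 485/Em 531 nm), read 60 min after adding 25 nM final Ub-CHOP2 and 25 nM reporter substrate. Beforehand, 10 nM final USP2 core had 30 min at RT with compound in pH 8.0 buffer. Curves were fitted after normalization to NEM and flagged for artifacts using time-zero reads.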

[6] = target: DNA polymerase III PolC-type (Bacillus subtilis (strain 168)) (UniProt P13267); assay: qHTS Validation Assay for the Inhibitors of DNA Replication in Gram-Positive Bacteria (AID 485295); settings: Gram-positive bacterial DNA replication assay; series mostly up to 57.1 µM;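 note: reconstituted holoenzyme with PolC plus beta clamp SSB and primase; PicoGreen fluorescence of double-stranded DNA made on primed circular M13 template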
In short: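 PicoGreen fluorescence (ex 480–485/em 535–540 nm) reports dsDNA synthesized on ssM13Gori template with dNTPs/NTPs. Enzyme: holoenzyme rebuilt from purified PolC, beta subunit, SSB and primase. Compound preincubated before substrate addition; RT throughout.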

[7] = target: Ferritin light chain (Equus caballus) (UniProt P02791); assay: qHTS Validation Assay for Identification of Novel General Anesthetics (AID 2323); settings: horse apoferritin, anesthetic-site fluorescent probe displacement; series mostly up to 76.9 µM
In short: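 10 uM horse-spleen apoferritin + 1-AMA (50% saturated, PBS); cpd pin-transferred, 10 min RT. Ex 380/Em 535 nm endpoint. Activity normalized between free 1-AMA and 1-AMA/apoferritin; 4-parameter Hill fit of concentration-response.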

[8] = target: RecQ-like DNA helicase BLM (Homo sapiens) (UniProt P54132); assay: qHTS Validation Assay for Inhibitors of Bloom's syndrome helicase (BLM) (AID 2364); settings: BLM helicase DNA unwinding, fluorescence, in vitro; series mostly up to 57.1 µM
In short: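 Forked 20-bp duplex substrate (200 nM, TAMRA/BHQ-2) plus 2 mM ATP added after 15 min compound preincubation with 50 nM enzyme, pH 8.0, poly(dI-dC) 2.5 ug/ml. Strand separation followed by fluorescence (525/598 nm) over 2 h, normalized to enzyme-free and DMSO controls.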

[9] = Validation screen for small molecules that induce DNA re-replication in MCF 10A normal breast cells (AID 463097); settings: MCF 10A cells, DNA re-replication phenotype imaging; series mostly up to 46.1 µM; note: nearly all actives have a fitted effect of over 60% in size
In short: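 250 MCF 10A cells/well; compound pin-transferred; 48 hr, 37 C, 5% CO2; Hoechst 40 min; imaged 405/500-530 nm. Hits = more high-intensity nuclei.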

[10] = target: ATP-dependent DNA helicase Q1 (Homo sapiens) (UniProt P46063); assay: qHTS Validation Assay for Inhibitors of RecQ-Like Dna Helicase 1 (RECQ1) (AID 2353); settings: recombinant RECQ1 helicase DNA unwinding assay; series mostly up to 25.6 µM
In short: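 RECQ1T1 50 nM; forked duplex (20 bp + 30-nt ss tails) 200 nM, ATP 2 mM final; pH 8.0, 2 mM MgCl2, 2.5 ug/ml poly(dI-dC); 15 min compound preincubation; discontinuous kinetic read over 2 h at RT.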

Measured: outcome

Ubiquitin carboxyl-terminal hydrolase 2 (Homo sapiens), sequence (O75604 whole entry, looked up): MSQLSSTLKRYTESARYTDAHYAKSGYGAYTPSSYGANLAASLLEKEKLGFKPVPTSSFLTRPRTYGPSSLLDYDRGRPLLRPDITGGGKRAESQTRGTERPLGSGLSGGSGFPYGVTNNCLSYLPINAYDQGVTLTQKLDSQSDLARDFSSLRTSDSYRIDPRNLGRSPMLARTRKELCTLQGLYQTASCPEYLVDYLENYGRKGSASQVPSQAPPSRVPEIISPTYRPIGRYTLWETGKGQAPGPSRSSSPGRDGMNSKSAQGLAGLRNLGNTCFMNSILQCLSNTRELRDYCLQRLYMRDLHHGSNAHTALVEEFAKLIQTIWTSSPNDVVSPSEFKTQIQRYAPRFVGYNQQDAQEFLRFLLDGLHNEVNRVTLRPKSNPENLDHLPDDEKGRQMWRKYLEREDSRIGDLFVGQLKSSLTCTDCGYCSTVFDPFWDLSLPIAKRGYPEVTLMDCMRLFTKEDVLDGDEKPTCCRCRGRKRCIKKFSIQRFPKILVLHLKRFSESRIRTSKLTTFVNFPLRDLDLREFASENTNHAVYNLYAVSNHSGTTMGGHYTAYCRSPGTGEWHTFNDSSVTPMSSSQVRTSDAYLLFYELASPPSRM
DNA polymerase III PolC-type (Bacillus subtilis (strain 168)), sequence (P13267 whole entry, looked up): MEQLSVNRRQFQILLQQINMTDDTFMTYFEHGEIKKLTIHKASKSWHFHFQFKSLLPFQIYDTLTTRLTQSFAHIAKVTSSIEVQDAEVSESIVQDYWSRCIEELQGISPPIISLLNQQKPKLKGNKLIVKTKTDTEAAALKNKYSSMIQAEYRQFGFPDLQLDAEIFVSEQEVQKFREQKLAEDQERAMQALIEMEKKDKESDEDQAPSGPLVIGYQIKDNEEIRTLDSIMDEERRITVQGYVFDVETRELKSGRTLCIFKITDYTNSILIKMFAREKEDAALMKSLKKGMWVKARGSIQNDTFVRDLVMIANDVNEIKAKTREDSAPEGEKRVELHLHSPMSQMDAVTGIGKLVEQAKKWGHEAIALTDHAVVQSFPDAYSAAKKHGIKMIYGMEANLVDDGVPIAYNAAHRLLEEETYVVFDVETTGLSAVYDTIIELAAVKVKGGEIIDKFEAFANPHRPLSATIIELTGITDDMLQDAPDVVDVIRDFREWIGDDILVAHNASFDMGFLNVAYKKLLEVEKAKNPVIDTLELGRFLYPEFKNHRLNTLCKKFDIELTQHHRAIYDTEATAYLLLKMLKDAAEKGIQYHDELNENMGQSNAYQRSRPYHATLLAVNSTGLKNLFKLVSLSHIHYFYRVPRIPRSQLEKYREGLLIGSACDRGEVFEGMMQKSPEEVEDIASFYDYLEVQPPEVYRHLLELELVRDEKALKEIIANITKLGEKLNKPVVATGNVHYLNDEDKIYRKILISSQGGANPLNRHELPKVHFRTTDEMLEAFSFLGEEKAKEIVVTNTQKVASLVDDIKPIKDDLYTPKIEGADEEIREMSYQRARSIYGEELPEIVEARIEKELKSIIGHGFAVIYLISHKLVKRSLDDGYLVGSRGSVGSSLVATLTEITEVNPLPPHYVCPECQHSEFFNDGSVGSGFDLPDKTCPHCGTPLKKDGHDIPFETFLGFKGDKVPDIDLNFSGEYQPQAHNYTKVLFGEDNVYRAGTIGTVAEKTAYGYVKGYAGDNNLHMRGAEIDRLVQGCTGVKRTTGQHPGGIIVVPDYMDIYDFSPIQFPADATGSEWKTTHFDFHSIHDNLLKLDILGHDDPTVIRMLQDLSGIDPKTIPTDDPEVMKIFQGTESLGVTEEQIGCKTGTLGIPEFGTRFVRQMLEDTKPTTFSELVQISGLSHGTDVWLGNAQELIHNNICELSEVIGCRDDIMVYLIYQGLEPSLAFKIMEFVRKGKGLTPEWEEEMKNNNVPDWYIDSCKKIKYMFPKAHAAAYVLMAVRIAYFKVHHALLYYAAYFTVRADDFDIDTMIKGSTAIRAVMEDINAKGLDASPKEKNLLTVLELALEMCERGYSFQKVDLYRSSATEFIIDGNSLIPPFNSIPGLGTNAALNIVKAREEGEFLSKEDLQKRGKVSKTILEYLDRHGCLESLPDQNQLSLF
RecQ-like DNA helicase BLM (Homo sapiens), sequence (P54132 whole entry, looked up): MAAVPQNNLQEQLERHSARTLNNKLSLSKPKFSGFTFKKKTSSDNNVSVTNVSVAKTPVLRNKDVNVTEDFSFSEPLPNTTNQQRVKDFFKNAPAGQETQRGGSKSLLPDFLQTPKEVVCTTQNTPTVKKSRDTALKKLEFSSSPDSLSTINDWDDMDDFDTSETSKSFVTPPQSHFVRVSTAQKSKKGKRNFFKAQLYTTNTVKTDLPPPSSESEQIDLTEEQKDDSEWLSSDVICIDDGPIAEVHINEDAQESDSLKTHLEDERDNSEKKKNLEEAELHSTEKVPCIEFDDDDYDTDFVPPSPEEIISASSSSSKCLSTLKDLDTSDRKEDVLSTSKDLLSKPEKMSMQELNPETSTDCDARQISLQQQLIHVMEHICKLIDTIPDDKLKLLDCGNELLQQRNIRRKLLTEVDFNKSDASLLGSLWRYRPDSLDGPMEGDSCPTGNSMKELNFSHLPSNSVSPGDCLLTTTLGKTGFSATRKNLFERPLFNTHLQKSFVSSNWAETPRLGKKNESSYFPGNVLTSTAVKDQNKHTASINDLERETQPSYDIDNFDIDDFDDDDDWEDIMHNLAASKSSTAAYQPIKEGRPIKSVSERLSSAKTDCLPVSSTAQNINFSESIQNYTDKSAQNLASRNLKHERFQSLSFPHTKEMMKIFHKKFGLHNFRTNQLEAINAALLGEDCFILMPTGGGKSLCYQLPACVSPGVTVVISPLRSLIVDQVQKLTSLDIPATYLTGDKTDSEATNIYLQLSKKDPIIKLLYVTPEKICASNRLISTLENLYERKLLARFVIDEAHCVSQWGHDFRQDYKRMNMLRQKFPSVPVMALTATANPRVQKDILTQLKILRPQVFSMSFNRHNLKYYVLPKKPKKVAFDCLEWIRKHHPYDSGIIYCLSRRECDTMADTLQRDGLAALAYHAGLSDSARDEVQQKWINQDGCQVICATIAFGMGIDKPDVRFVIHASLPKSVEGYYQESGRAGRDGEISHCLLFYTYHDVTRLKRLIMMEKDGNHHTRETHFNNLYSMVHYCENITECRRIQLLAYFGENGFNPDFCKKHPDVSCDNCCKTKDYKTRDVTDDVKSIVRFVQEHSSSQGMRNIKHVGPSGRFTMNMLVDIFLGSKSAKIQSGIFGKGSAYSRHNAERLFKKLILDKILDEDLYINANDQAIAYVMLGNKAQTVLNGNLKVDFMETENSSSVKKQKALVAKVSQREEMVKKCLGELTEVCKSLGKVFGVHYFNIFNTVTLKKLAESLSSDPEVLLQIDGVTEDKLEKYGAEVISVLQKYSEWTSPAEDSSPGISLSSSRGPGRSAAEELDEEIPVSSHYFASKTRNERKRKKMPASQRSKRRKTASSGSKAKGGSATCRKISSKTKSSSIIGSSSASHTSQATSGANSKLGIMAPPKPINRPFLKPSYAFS
Ferritin light chain (Equus caballus), sequence (P02791 2-175 limits assumed): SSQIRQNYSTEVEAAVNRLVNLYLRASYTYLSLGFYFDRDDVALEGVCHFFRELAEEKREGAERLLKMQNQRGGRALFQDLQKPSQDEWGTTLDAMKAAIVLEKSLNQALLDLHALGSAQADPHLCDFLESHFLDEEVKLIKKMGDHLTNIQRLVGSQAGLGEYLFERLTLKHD
ATP-dependent DNA helicase Q1 (Homo sapiens), sequence (P46063 whole entry, looked up): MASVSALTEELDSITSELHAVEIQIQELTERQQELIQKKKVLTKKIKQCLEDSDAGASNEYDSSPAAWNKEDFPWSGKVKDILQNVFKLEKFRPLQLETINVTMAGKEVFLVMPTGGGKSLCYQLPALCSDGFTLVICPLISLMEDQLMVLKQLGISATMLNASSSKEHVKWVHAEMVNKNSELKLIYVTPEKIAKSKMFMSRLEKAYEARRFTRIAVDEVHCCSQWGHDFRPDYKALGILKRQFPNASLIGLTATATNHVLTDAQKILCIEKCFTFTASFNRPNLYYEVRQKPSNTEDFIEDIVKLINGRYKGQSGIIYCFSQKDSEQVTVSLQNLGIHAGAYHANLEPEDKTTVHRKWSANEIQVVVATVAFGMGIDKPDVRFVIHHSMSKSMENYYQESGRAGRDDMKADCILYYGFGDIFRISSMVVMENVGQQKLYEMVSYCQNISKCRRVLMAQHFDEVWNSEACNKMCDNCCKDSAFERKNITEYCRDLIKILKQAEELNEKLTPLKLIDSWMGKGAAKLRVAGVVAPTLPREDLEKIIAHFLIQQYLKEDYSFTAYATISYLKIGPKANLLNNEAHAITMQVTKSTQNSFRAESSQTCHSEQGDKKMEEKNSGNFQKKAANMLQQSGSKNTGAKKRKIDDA

CN=C(N)NCCC[C@H](N)C(=O)O
inactive: [1] | [2] | [3] | [4] | [5] | [6]

CCOC(=O)[C@H](CCc1ccccc1)N[C@@H](C)C(=O)N1[C@H](C(=O)O)C[C@H]2CCCC[C@@H]21
inactive: [1] | [2] | [3] | [4] | [5] | [6]

CC(=O)OCC1=C(C(=O)O)N2C(=O)[C@@H](NC(=O)CSc3ccncc3)[C@H]2SC1
inactive: [7] | [8] | [9]

NC(N)=NCc1cccc(I)c1
inactive: all assays above

CC(C)(C)NC[C@H](O)COc1nsnc1N1CCOCC1
inactive: [1] | [2] | [3] | [4] | [5] | [6]
